Hit rate of the full screen: of about 85,000 compounds, about 5,100 (6%) were called active.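 Rule for the calls: active = viability at or below 40%; inactive = viability above 40%.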 What follows is part of a selection rich in actives, with near analogues and random picks from the rest.
Assay: H69AR cell viability reduction – human, 86K library, primary screen (AID 598);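 note: multidrug resistant small cell line overexpressing MRP-1 efflux transporter; 100% = mean luminescence of untreated control wells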
Conditions: H69AR lung tumor viability, ATP luminescence, 72 h; at 10 µM; stronger effect = lower value

Row | Compound | viability
1 | O=S(=O)(O)c1nc2ccccc2n1Cc1ccc(Cl)cc1 | 86.1% (inactive)
2 | Cc1ccc(/C=N/NC(=O)C2=NNC(c3ccccc3)(c3ccccc3)C2)c(O)c1 | 40.7% (inactive)
3 | O=C(Nc1ccc2c(c1)CCC2)c1cccc(S(=O)(=O)N2CCN(c3ccc(F)cc3)CC2)c1 | 79.3% (inactive)
4 | O=C1C2C3C=CC(C4CC34)C2C(=O)N1/N=C/c1ccc(-c2ccccc2[N+](=O)[O-])o1 (centres undefined) | 86.5% (inactive)
5 | O=S(=O)(c1ccc(Br)cc1)n1ccc2ccccc21 | 8.36% (active)
6 | COc1ccc(-n2ncc3c(N4CCc5ccccc54)ncnc32)cc1 | 43.4% (inactive)
7 | O=c1c(-c2ccc3c(c2)OCCO3)c(C(F)(F)F)oc2cc(O)cc(O)c12 | 39% (active)
8 | C=CCn1c(SCC(=O)Nc2nc3ccccc3s2)nnc1-c1ccccc1O | 27.4% (active)
9 | c1ccc(-n2ncc3c2ncn2c(C4CCCCC4)nnc32)cc1 | 105% (inactive)
10 | Cc1cccc2nc(CSc3nc4[nH]ncc4c(=O)n3-c3cccc(Cl)c3)cc(=O)n12 | 41.8% (inactive)
11 | O=C1C(Cl)=C(N2CCOCC2)C(=O)N1c1ccccc1 | 86.6% (inactive)
12 | O=C(CCCn1c(SCC(=O)c2ccccc2)nc2ccccc2c1=O)NCC1CCCO1 (centres undefined) | 76.5% (inactive)
13 | CC(C)C(NC(=O)c1ccc(Cl)cc1)C(=O)O (centres undefined) | 111% (inactive)
14 | CN(Cc1nc2ccccc2c(=O)[nH]1)Cc1cc(=O)oc2ccc3ccccc3c12 | 91% (inactive)
15 | CCN1CCN(C(=O)C2(NC(=O)Nc3cccc(F)c3)CCCCC2)CC1 | 90.9% (inactive)
16 | CCn1c(SCC(=O)Nc2cccc(F)c2)nnc1-c1cc2cc(Br)ccc2o1 | 34.7% (active)
17 | CNC(=O)c1nnc(Cc2ccc(Cl)cc2)o1 | 97.8% (inactive)
18 | O=C(Nc1cccc(NC(=O)c2ccco2)c1)c1cnccn1 | 87.2% (inactive)
19 | O=c1oc2cc(O)ccc2cc1-c1ccc(F)cc1 | 88.7% (inactive)
20 | CC(C)(C)NC(=O)Cn1c(SCC(=O)Nc2nccs2)nc2ccccc21 | 92.5% (inactive)

Row | Compound | viability
21 | CCOC(=O)c1nc(-c2ccc3c(c2)OCO3)[nH]c1C | 36% (active)
22 | COc1ccc(Br)cc1/C=N/n1c(C)nnc1C | 28.1% (active)
23 | O=C(Nc1ccon1)c1sc2ccccc2c1Cl | 88.1% (inactive)
24 | CN1C(=O)C(CC(N)=O)N(NC(=O)c2ccc(Cl)cc2)C1=S (centres undefined) | 98% (inactive)
25 | O=C(Nn1cc(C(=O)N2CCN(c3ccccc3F)CC2)c2ccccc2c1=O)c1cnccn1 | 34.7% (active)
26 | O=C(NCCc1ccccc1)c1ccc(OCCOc2ccccc2)cc1 | 87.8% (inactive)
27 | CC(C)NC(=O)CSc1nnc(COc2ccccc2Cl)o1 | 106% (inactive)
28 | O=C(Nc1ccc(S(=O)(=O)N2CCc3ccccc3C2)cc1)c1ccccc1 | 69% (inactive)
29 | CCOc1ccccc1C(=O)NCCCn1ccnc1 | 98.9% (inactive)
30 | COC(=O)c1sc(NC(=O)c2ccc(OC)cc2OC)nc1C | 69.8% (inactive)
31 | O=C(CSc1nnc(-c2cccs2)n1Cc1ccccc1)N1CCc2ccccc2C1 | 29.9% (active)
32 | Cc1nc(SCC(=O)Nc2cc(C)on2)c2c3c(sc2n1)CCCC3 | 94% (inactive)
33 | Cc1cc(S(=O)(=O)NC2CCCCC2)ccc1OCC(=O)NCc1cccnc1 | 107% (inactive)
34 | O=C(O)[C@@H]1CCCN1c1ncnc2sc3c(c12)CCC3 | 86.5% (inactive)
35 | C=CCn1c(N)c(C(=O)OCC(C)C)c2nc3ccccc3nc21 | 93.2% (inactive)
36 | Cc1ccc(S(=O)(=O)/N=C(\CN2CCOCC2)N2CCOCC2)cc1 | 96.2% (inactive)
37 | O=C(CSc1nc2cc3c(cc2c(=O)n1CCC1=CCCCC1)OCO3)NCc1ccco1 | 36.1% (active)
38 | Cc1c(NC(=O)CSc2cccc3cccnc23)c(=O)n(-c2ccccc2)n1C | 0.71% (active)
39 | COc1ccc(-n2ncc3c(N4CCCc5ccccc54)ncnc32)cc1 | 100% (inactive)
40 | Fc1ccc(-n2c(Cc3ccccc3)nnc2SCc2nc(-c3ccc(Cl)cc3)no2)cc1 | 90.9% (inactive)

Row | Compound | viability
41 | COc1ccc(N2CCN(C(=O)CSc3ncnc4c3cnn4-c3ccc(OC)cc3)CC2)cc1 | 89.9% (inactive)
42 | CCOC(=O)C1CSC(CC(=O)Nc2ccc(OCC)cc2)C(=O)N1 (centres undefined) | 86.6% (inactive)
43 | Cc1noc(C)c1S(=O)(=O)N(CC(=O)Nc1ccc2c(c1)OCCO2)c1ccc(C(C)C)cc1 | 56.8% (inactive)
44 | Cc1ccc(S(=O)(=O)N2CC(=O)Nc3ccccc32)cc1C | 102% (inactive)
45 | CCc1ccc2c(c1)C1(NN=C(c3ccccc3)S1)C(=O)N2 (centres undefined) | 15.2% (active)
46 | CCOC(=O)C1CCc2nc3ccccc3c(=O)n21 (centres undefined) | 96.6% (inactive)
47 | Cn1c(C(=O)NCCN2CCc3ccccc3C2)cc2c(=O)[nH]c3ccccc3c21 | 61.7% (inactive)
48 | Cc1nc2ccccc2n1C(=O)N1CCOCC1 | 82.5% (inactive)
49 | CCOC(=O)c1c(NC(=O)CCl)sc(C(=O)N(CC)CC)c1C | 2.11% (active)
50 | CCOC(=O)c1sc(C)c2c1NC(C)(c1cccc3ccccc13)NC2=O (centres undefined) | 103% (inactive)
51 | COc1ccc(/C(N)=N/OC(=O)Oc2ccccc2)cc1 | 82.6% (inactive)
52 | COc1cc(C(=O)N(Cc2ccc(N(C)C)cc2)C2CCS(=O)(=O)C2)cc(OC)c1OC (centres undefined) | 80.1% (inactive)
53 | CCOc1cc2[nH]c(=S)n(CCN3CCCCC3C)c(=O)c2cc1OCC (centres undefined) | 82.5% (inactive)
54 | Cn1c2c(c(=O)n(C)c1=O)C(c1cccc([N+](=O)[O-])c1)Nc1ccccc1O2 (centres undefined) | 88.5% (inactive)
55 | CCOC(=O)C1=C(C)NC(SC)=NC1c1ccccc1 (centres undefined) | 83.7% (inactive)
56 | COCCn1c(-c2ccc(OC)c(OC)c2)nc2ccccc21 | 92.7% (inactive)
57 | CCOc1cc(NC(=O)c2cnccn2)c(OCC)cc1NC(=O)c1ccc(C)cc1 | 110% (inactive)
58 | O=C(Nc1cc(-c2nn(CC(=O)N3CCCCC3)c(=O)c3ccccc23)ccc1N1CCOCC1)c1ccc(Cl)cc1 | 93.1% (inactive)
59 | CN(C)CCSc1nc(N)c2c3c(sc2n1)COC(C)(C)C3 | 91.2% (inactive)
